The supplement of paper PMC6555819

Assays:
Assay in all cases: PBM binding z-score (relative to random genomic background probes); higher = stronger binding; sequences stand for … in GC…GCGATTGACAGCGTAGAATGAAGG
[1] = tested on: FXR:RXRa (NR concentration 270 nM, RXRa partner concentration 90 nM)
Method in brief: (§1)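 Binding buffer was PBS pH 7.4 with 2% milk, 0.02% Triton X-100, 1 mM DTT, 0.2 mg/mL BSA and 0.4 mg/ml salmon testes DNA. In it, ligand-free nuclear receptor dimers were incubated 1 h on custom Agilent 4×180K protein-binding microarrays carrying double-stranded probes. Antibodies against each partner (one per run) detected binding, and z-scores were calculated against random background probes after regression normalization of scanned fluorescence.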

[2] = tested on: LXRa:RXRa (NR concentration 270 nM, RXRa partner concentration 90 nM)
Method in brief: as §1

[3] = tested on: LXRa homodimer (NR concentration 270 nM)
Method in brief: as §1

[4] = tested on: LXRb:RXRa (NR concentration 270 nM, RXRa partner concentration 90 nM)
Method in brief: as §1

[5] = tested on: LXRb homodimer (NR concentration 270 nM)
Method in brief: as §1

[6] = tested on: PPARa:RXRa (NR concentration 270 nM, RXRa partner concentration 90 nM)
Method in brief: as §1

[7] = tested on: PPARg:RXRa (NR concentration 180 nM, RXRa partner concentration 90 nM)
Method in brief: as §1

[8] = tested on: PPARg:RXRa 270nM:90nM, anti-RXR (NR concentration 270 nM, RXRa partner concentration 90 nM)
Method in brief: as §1

[9] = tested on: PPARg:RXRa 30nM:10nM, anti-RXR (NR concentration 30 nM, RXRa partner concentration 10 nM)
Method in brief: as §1

[10] = tested on: PPARg:RXRa 90nM:30nM, anti-RXR (NR concentration 90 nM, RXRa partner concentration 30 nM)
Method in brief: as §1

[11] = tested on: PPARg:RXRa DBDmut IVT, anti-RXR (DBD mutation: RXRa K156A/R161A, NR concentration 270 nM, RXRa partner concentration 90 nM)
Method in brief: as §1

[12] = tested on: PPARg:RXRa IVT, anti-PPARg (NR concentration 270 nM, RXRa partner concentration 90 nM)
Method in brief: as §1

[13] = tested on: PPARg DBDmut:RXRa IVT, anti-PPARg (DBD mutation: PPARg1 K132A/R137A, NR concentration 270 nM, RXRa partner concentration 90 nM)
Method in brief: as §1

[14] = tested on: PPARg DBDmut IVT, anti-PPARg (DBD mutation: PPARg1 K132A/R137A, NR concentration 270 nM)
Method in brief: as §1

[15] = tested on: PPARg homodimer (NR concentration 180 nM)
Method in brief: as §1

[16] = tested on: PXR:RXRa (NR concentration 270 nM, RXRa partner concentration 90 nM)
Method in brief: as §1

[17] = tested on: PXR homodimer (NR concentration 270 nM)
Method in brief: as §1

[18] = tested on: RARa:RXR (NR concentration 270 nM, RXRa partner concentration 90 nM)
Method in brief: as §1

[19] = tested on: RARa homodimer (NR concentration 270 nM)
Method in brief: as §1

[20] = tested on: RARb:RXRa (NR concentration 270 nM, RXRa partner concentration 90 nM)
Method in brief: as §1

Sequence | PBM binding z-score [1] | PBM binding z-score [2] | PBM binding z-score [3] | PBM binding z-score [4] | PBM binding z-score [5] | PBM binding z-score [6] | PBM binding z-score [7] | PBM binding z-score [8] | PBM binding z-score [9] | PBM binding z-score [10] | PBM binding z-score [11] | PBM binding z-score [12] | PBM binding z-score [13] | PBM binding z-score [14] | PBM binding z-score [15] | PBM binding z-score [16] | PBM binding z-score [17] | PBM binding z-score [18] | PBM binding z-score [19] | PBM binding z-score [20]
CCTCGGAGGACAACAGAAGGTCAGAGCTGCCAGA | 0.854 | 1.74 | 0.922 | 1.14 | -0.67 | 1.78 | 0.435 | 0.249 | -0.533 | -0.218 | 0.129 | 0.0477 | -0.565 | -1.32 | 1.42 | 1.43 | -0.04 | 1.95 | 0.344 | 3.02
ATCGAAAGGTCGACGGTGAGTATACCCACCCGAA | 4.38 | 3.44 | 0.131 | 2.47 | 0.548 | 4.12 | 2.45 | 3.09 | 1.17 | 2.63 | -0.188 | 1.6 | 0.9 | 0.777 | 1.58 | 2.43 | -0.256 | 3.22 | 0.352 | 3.8
TCTCGGAGGACACAAAAGGTCAGAGCTCGACATC | 2.8 | 4.16 | 2.83 | 3.27 | 0.142 | 3.53 | 1.51 | 2.66 | 2.44 | 2.62 | 1.53 | 1.65 | -0.0324 | -0.692 | 3.51 | 3.82 | 0.682 | 4.29 | 1.33 | 4.08
TCGAGTAGGTTAGGGGCATCCAGAATGGCGTCGA | 0.419 | 0.286 | -0.391 | 0.913 | -0.812 | 1.38 | 0.651 | 2.05 | 1.32 | 1.8 | 1.78 | 1.45 | -0.511 | -0.719 | 0.537 | 0.349 | -0.0589 | 0.496 | -0.597 | 1.18
AGAATGAGGTTATACGTAGATCAAGGAAGAAAGT | 2.5 | 2.22 | 0.0848 | 1.72 | 0.172 | 3.25 | 2.25 | 2.12 | 0.826 | 1.62 | 4.05 | 2.17 | 1.37 | 0.946 | 1.39 | 1.25 | 0.179 | 1.97 | 0.408 | 1.58
TGGCAAAGTTCAAAGGTAACGTAAGTATCCACAC | 7.23 | 6.17 | 4.18 | 4.49 | 1.25 | 5.55 | 6.74 | 7.1 | 4.38 | 6.02 | -0.0424 | 3.1 | 0.662 | 1.12 | 3.45 | 5.58 | 4.43 | 6.87 | 1.43 | 5.11
CAAACTATGTCAAGAGGTCAAAGTCCGCTTCCCG | 5.04 | 5.63 | 5.89 | 4.97 | 2.01 | 5.33 | 5.62 | 6.27 | 4.55 | 6 | 4.61 | 4.88 | 1.22 | 0.601 | 4.01 | 5.64 | 2.84 | 6.21 | 2.09 | 4.3
ATCTCTAGGTAAAACTCAGTTCAGTGAAGAACGC | 0.591 | 0.776 | 0.947 | 0.542 | 1.02 | 0.518 | 0.101 | 0.473 | 0.403 | 0.618 | 2.63 | 1.95 | 0.847 | 0.779 | 1.22 | 1.7 | 1.99 | 0.609 | 1.49 | 0.514
GCTATTAGTTGAACGGGCAACCGAATGATTCTCG | -0.438 | -0.312 | -0.165 | -0.485 | -0.496 | -0.347 | 0.352 | 0.00975 | -0.295 | -0.0379 | 0.443 | -0.481 | -1.02 | -0.0789 | -0.518 | -0.435 | -0.664 | -0.533 | -0.461 | 0.14
CAGCCTCGGTCAGGGCCAGTATAGGAGGAACGTT | -0.344 | -0.223 | -0.491 | -0.601 | -1.46 | -0.701 | -0.243 | -1.13 | -1.22 | -1.45 | -0.887 | -0.552 | -1.14 | -2.31 | -0.745 | -0.881 | -0.661 | -0.746 | -0.656 | 2.01
GTACCAAGGTGAATAGTTCGTTGATGAGTAGGCG | 0.539 | 0.334 | -0.116 | 0.214 | -0.29 | 1.24 | 0.857 | 1.06 | -0.033 | 0.842 | 1.57 | 1.94 | 0.321 | 0.393 | 0.906 | 0.39 | 0.918 | 0.576 | 0.742 | 1.94
GCTAGTTGGTCAGTAAAAGGTCACACTCCGGTCG | 3.15 | 4.29 | 4.97 | 3.76 | 0.637 | 4.19 | 2.49 | 4.24 | 1.86 | 3.7 | 1.66 | 2.87 | -0.175 | 0.207 | 3.12 | 4.77 | 0.877 | 5.45 | 1.9 | 4.3
ACTAGCCGGCCAAGTTTGGGTCACTCAAACAAAG | 0.307 | 0.194 | -0.183 | 0.789 | -0.664 | 1.32 | -0.0659 | -0.198 | -1.03 | -0.301 | -0.561 | 0.67 | -0.942 | -0.912 | 0.449 | 0.729 | -0.476 | 1.25 | -0.454 | 1.5
CGTCCAAGGTCAAGATCAGTGAAAGAGACTCGAA | 6.95 | 4.97 | 0.248 | 3.85 | 0.6 | 5.63 | 4.78 | 5.2 | 1.46 | 3.58 | 3.03 | 3.31 | 0.858 | 0.353 | 2.49 | 3.3 | 0.349 | 3.99 | 1.69 | 5.14
